NS3h inh CB: HCV NS3 helicase inhibitors, primary screen, biochemical, fluorescence polarization, ChemBridge library; Hepatitis C virus NS3 helicase; NS3h Cy5-dT15 DNA binding; inhibition, % at 100 µM; actives 1.6% (n = 16,000);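 active = inhibition above the average over every tested compound plus 3 SD, cut at about 40% in these data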
Cy5 interf NS3h: Cy5 fluorescence quenchers or enhancers, artefact control for HCV NS3 helicase inhibitor project, biochemical, ChemBridge library, Cy5 readout | Cy5-dT15 DNA with NS3h, fluorescence interference; actives lie on both sides; signal over control mean, under 1 quenches | fluorescence interference ratio at 100 µM | actives 6% (n = 16,000) | AID 720488, 2013;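 active = compound fluorescence over control fluorescence at most 0.8, a quencher, or at least a set upper limit, an enhancer; inactive = ratio between 0.8 and the set upper limit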
Numbers stand for hits; - = inactive. Most compounds without a hit are left out; they make up all but 6.8% or so of the library.

SMILES	NS3h inh CB	Cy5 interf NS3h
COc1ccc(OC)c(NC(=O)COc2ccc(Br)cc2C)c1	-	-
O=C(O)CN1C(=O)c2cccc3c(Br)ccc1c23	-	-
CCCCCNC(=O)c1ccc(C(=O)NCCCCC)cc1	-	-
NS(=O)(=O)c1ccc(NC(=O)c2ccc(Oc3ccccc3)cc2)cc1	-	1.2
Cc1ccc(C)n1-c1cccc2cccnc12	-	0.07
O=C1NC(=S)NC(=O)C1=Cc1ccc(O)c(Cl)c1	45	-
COc1ccc(C2N(c3ccccc3)CCN2c2ccccc2)cc1O	-	0.753
O=C(Nc1cccc(Cl)c1)Nc1nnc(Cc2ccc(Cl)cc2Cl)s1	-	-
CC1C(c2ccccc2)NC(c2ccccc2)C(C)C1(O)c1ccccc1 (stereo not drawn)	-	0.68
CCCCNC(=O)/C(=C\c1ccc(-c2cccc([N+](=O)[O-])c2)o1)NC(=O)c1ccccc1	-	-
O=C(Nc1c(C(=O)N2CCC(Cc3ccccc3)CC2)cnn1-c1ccccc1)c1cccc(F)c1	-	-
C=CCN1C(=O)/C(=C\c2ccc(OC)cc2)SC1=Nc1ccccc1	-	0.79
Cc1ccc2cccc(OC(=O)c3ccc(Br)o3)c2n1	-	-
O=C(COc1cccc2ccccc12)Nc1ccc2c(c1)OCCO2	-	0.68
O=C(Nc1ccc(Cl)cc1)Nc1nnc(Cc2ccc(Cl)cc2)s1	-	-
COc1ccc(NC(=O)c2c(NC(=O)C(Cl)(Cl)Cl)sc3c2CCC3)cc1	-	0.603
CC(C)(C)c1ccc(C(CC(=O)c2ccc(Br)cc2)S(=O)(=O)c2ccccc2)cc1 (stereo not drawn)	-	0.54
O=C1N/C(=N\N=C/c2ccccc2O)SC1Cc1ccccc1 (stereo not drawn)	-	-
COc1ccc(-c2nn3c(-c4ccc(OC)c(OC)c4)nnc3s2)cc1OC	-	1.3
Cc1cc(NC(=O)c2ccccc2I)ccc1-c1cc2ccccc2oc1=O	-	-
CCOc1cc(C=C2C(=O)NC(=S)NC2=O)cc(Br)c1OCCOc1ccccc1C	-	-
CC(C)c1ccc(C2C(=C(O)c3ccc(F)cc3)C(=O)C(=O)N2c2nccs2)cc1 (stereo not drawn)	-	-
O=C(Nc1ccccc1-c1ccccc1)c1cccc(I)c1	-	-
Cc1ccc(NC(=O)C2C3CC/C=C\CCC32)cc1 (stereo not drawn)	-	-
COc1cc(NC(=O)COc2cccc3ccccc23)cc(OC)c1	-	-
SMILES	NS3h inh CB	Cy5 interf NS3h
O=C(COc1cccc2ccccc12)NCCO	-	0.74
O=C(C[n+]1ccc(C(=O)NCc2ccccc2)cc1)c1ccc(-c2ccccc2)cc1	-	0.76
CCN1C(=O)/C(=C\c2cc(OC)ccc2OC)SC1=S	-	0.76
O=C(CC(Nc1ccc(Br)cc1)c1ccc(F)cc1)c1ccccc1 (stereo not drawn)	-	-
CCOC(=O)c1c(NC(=O)/C=C\C(=O)O)sc(C(=O)Nc2ccccc2)c1C	-	-
N#CC1=C(SCc2ccccc2)NC(=O)C(C#N)C12CCCCC2 (stereo not drawn)	-	-
CCN(CC)c1ccc(/C=c2\sc3n(c2=O)C(c2ccc(OC)cc2OC)C(C(C)=O)=C(C)N=3)c(OC)c1 (stereo not drawn)	-	-
O=C(/C=C/c1ccco1)NCc1ccc2c(c1)OCO2	-	-
CCc1ccccc1N1C(=O)/C(=C/c2cc(C)n(C)c2C)C(=O)NC1=S	-	1.2
CC/C(=C1\C(=O)N(c2nc3ccccc3s2)N=C1C(F)(F)F)N1CCCCC1	-	-
Cc1cc2ncn(CC(O)COc3ccc4ccccc4c3)c2cc1C (stereo not drawn)	-	-
NS(=O)(=O)c1ccc(CCNc2ccc(C(F)(F)F)cc2[N+](=O)[O-])cc1	-	-
N#Cc1c(-c2cc(Br)cs2)c2c(=O)[nH]c(=O)[nH]c2[nH]c1=O	-	1.2
CC(=O)N1CCC(=O)N1c1ccccc1	-	-
COc1ccc2nc(NC(=O)COC(=O)CN3C(=O)c4ccccc4C3=O)sc2c1	-	-
COc1cc(C=C2C(=O)NC(=S)NC2=O)ccc1OCc1ccc(Cl)cc1	-	0.68
O=C(O)c1cccc(CP(=O)(c2ccccc2)c2ccccc2)c1	-	-
CCN(CC)c1ccc(NC(=O)c2ccc(Br)cc2)cc1	-	-
O=C(/C=C/c1cccc(C(F)(F)F)c1)Nc1ccc(F)cc1	-	-
Cc1ccc[n+](CC(=O)c2ccc(-c3ccccc3)cc2)c1	-	-
O=C(NC(NC(=S)Nc1ccccc1[N+](=O)[O-])C(Cl)(Cl)Cl)c1ccco1 (stereo not drawn)	-	0.705
COc1cc(/C=c2\sc3nc4ccccc4n3c2=O)ccc1OS(=O)(=O)c1ccccc1[N+](=O)[O-]	-	1.22
COC(=O)C1=C(C)NC2=C(C(=O)c3ccccc32)C1c1ccc(OCc2ccc(F)cc2)c(Cl)c1 (stereo not drawn)	-	-
CC(C)c1ccc(/C=C(\NC(=O)c2ccccc2)C(=O)NC2CCS(=O)(=O)C2)cc1 (stereo not drawn)	-	-
Nc1nnc(SCC(=O)c2ccc([N+](=O)[O-])cc2)s1	-	-
SMILES	NS3h inh CB	Cy5 interf NS3h
CCOc1ccc(NC(=S)NC(=O)/C=C/c2ccc(C)cc2)c([N+](=O)[O-])c1	-	-
O=C1N/C(=N/N=C\c2ccccc2O)SC1Cc1ccc(Br)cc1 (stereo not drawn)	52	-
CS(=O)(=O)N(CC(=O)N1CCOCC1)c1ccc(Cl)cc1	-	-
Cc1ccc(NC(=O)C(=O)NCCN2CCN(C(=O)c3ccccc3[N+](=O)[O-])CC2)cc1	-	-
CCOc1ccc(NC(=O)CN(c2ccccc2OC)S(=O)(=O)c2ccccc2)cc1	-	-
CC(C)c1cccc(C(C)C)c1NC(=O)c1cccs1	-	-
Cc1ccc2c(C)nc(Nc3nc4ccccc4c(=O)[nH]3)nc2c1	-	-
CCc1ccccc1NC(=O)c1c(NC(=O)c2cccs2)sc2c1CCCCC2	-	-
COc1cc(-c2cc(C(F)(F)F)n3ncc(C(=O)Nc4cccc5ccccc45)c3n2)cc(OC)c1OC	-	-
CCCCCCN1C(=O)C(=O)C(=C(O)c2ccccc2)C1c1ccc(OC)cc1 (stereo not drawn)	-	-
CCC(C(=O)N1CCc2ccccc21)c1ccccc1 (stereo not drawn)	-	-
COc1cc([N+](=O)[O-])ccc1-c1ccc(/C=C2\C(=O)NC(=S)N(c3ccc(Cl)cc3)C2=O)o1	-	-
CCSc1nc2ccccc2n1CC(=O)Nc1ccc(F)cc1	-	-
COC(=O)c1ccc(/C=C2\SC(=Nc3ccc(Br)cc3)NC2=O)cc1	-	-
O=C1NC(=O)C(=Cc2ccc(OCc3ccc(F)cc3)cc2)C(=O)N1	-	0.7
O=C(CN(c1ccccc1)S(=O)(=O)c1ccccc1)NCc1ccncc1	-	-
CCOC(=O)c1c(NC(=O)c2ccc([N+](=O)[O-])cc2)sc2c1CCCCC2	-	-
CCc1ccc(NC(=O)c2ccc(C)c([N+](=O)[O-])c2)cc1	-	-
CCOc1ccccc1NC(=O)CSc1nnc(C)s1	-	0.68
Cc1ccc(/C=C/C(=O)NC(=S)Nc2ccc(S(N)(=O)=O)cc2)cc1	-	-
O=C(/C=C\Nc1ccccc1[N+](=O)[O-])c1ccc2c(c1)OCO2	48	0.64
Cc1ccc(-c2nc3ccccn3c2NC(=O)c2ccc(Cl)cc2)cc1	-	-
O=C1NC(=S)N(c2ccc(Cl)cc2)C(=O)/C1=C/c1ccc(Oc2ccc([N+](=O)[O-])cn2)cc1	-	-
